# Source: the supplement of paper PMC6992640
# ± gives the standard deviation of the averaged measurements.
# Experiments:
# Test in all cases: cell viability (% of vehicle); higher = less cytotoxic
# Conditions in all cases: 10 µM; 72 h
# HCI01 = system: HCI01 (cells of a triple-negative basal-like breast cancer xenograft)
# HCI03 = system: HCI03 (cells of an ER-positive luminal breast cancer xenograft)
# HCI09 = system: HCI09 (cells of a triple-negative luminal androgen receptor type breast cancer xenograft)
# HCI11 = system: HCI11 (cells of an ER-positive luminal breast cancer xenograft)
# HCI13 = system: HCI13 (cells of an ER-positive luminal breast cancer xenograft)
# HCI16 = system: HCI16 (cells of a triple-negative basal-like breast cancer xenograft)
# UCD52 = system: UCD52 (cells of a triple-negative basal-like breast cancer xenograft)
# WHIM2 = system: WHIM2 (cells of a triple-negative basal-like breast cancer xenograft)
# WHIM30 = system: WHIM30 (cells of a triple-negative basal-like breast cancer xenograft)
# 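Further: PDX cells carrying CMV promoter-driven luciferase, viability read as total photon flux per second by IVIS imaging following D-luciferin, vehicle control 0.1% DMSO.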
SMILES,cell viability (HCI01),cell viability (HCI03),cell viability (HCI09),cell viability (HCI11),cell viability (HCI13),cell viability (HCI16),cell viability (UCD52),cell viability (WHIM2),cell viability (WHIM30)
Oc1ccc(OC2CCCCO2)cc1 (centres undefined) [Deoxyarbutin],103 ± 22,138,127 ± 11,112,84.9 ± 5.5,145,129 ± 4.3,132 ± 34,117 ± 11
CCOC(=O)C(CCc1ccccc1)NC(C)C(=O)N1CCCC1C(=O)O.O=C(O)C=CC(=O)O (centres undefined) [Enalapril Maleate],128 ± 31,126,101 ± 2.9,72.3,102 ± 8.6,120,120 ± 4.4,116 ± 15,104 ± 3
CCCCCN(C)CCC(O)(P(=O)([O-])O)P(=O)(O)O.O.[Na+] [Ibandronate sodium],113 ± 30,93.2,107 ± 19,101,126 ± 20,138,115 ± 5.5,130 ± 14,128 ± 22
CC(=O)OC12COC1CC(O)C1(C)C(=O)C(O)C3=C(C)C(OC(=O)C(O)C(NC(=O)OC(C)(C)C)c4ccccc4)CC(O)(C(OC(=O)c4ccccc4)C21)C3(C)C.O.O.O (centres undefined) [Docetaxel Trihydrate],106 ± 13,96.7,72.6 ± 5.4,86.1,101 ± 3.5,155,91.02 ± 0.77,72.3 ± 6.2,107 ± 5.4
Cc1ccc(Nc2nccc(N(C)c3ccc4c(C)n(C)nc4c3)n2)cc1S(N)(=O)=O.Cl [Pazopanib Hydrochloride],123 ± 20,101,77.01 ± 0.6,96.8,75.6 ± 13,134,94.9 ± 13,127 ± 32,76.7 ± 5.5
Br.Br.Br.Br.Br.Cc1cc(N2CCN(C3CNC(C(=O)N4CCSC4)C3)CC2)n(-c2ccccc2)n1.Cc1cc(N2CCN(C3CNC(C(=O)N4CCSC4)C3)CC2)n(-c2ccccc2)n1 (centres undefined) [Teneligliptin hydrobromide],111 ± 3.1,95.2,82.5 ± 13,71.5,79.96 ± 0.58,88.2,82 ± 1.3,99 ± 20,88.4 ± 3.9
CC(C(=O)O)c1ccc(C(=O)c2cccs2)cc1 (centres undefined) [Suprofen],116 ± 29,133,97.9 ± 4,69.5,114 ± 7.9,125,102.3 ± 0.22,107 ± 3.9,100 ± 15
O=C1CCc2cc(OCCCCc3nnnn3C3CCCCC3)ccc2N1 [Cilostazol],133 ± 7.6,125,78.2 ± 12,106,126 ± 24,93.7,80.8 ± 7.3,191 ± 27,125 ± 25
NCC1CCC(C(=O)O)CC1 (centres undefined) [Tranexamic Acid],118 ± 7.2,116,94.6 ± 25,111,74.8 ± 0.96,102,92.2 ± 5,124 ± 17,111 ± 16
CC(COc1ccccc1)N(CCCl)Cc1ccccc1.Cl (centres undefined) [Phenoxybenzamine HCl],122 ± 3.3,131,133 ± 28,114,150 ± 8.9,195,104.7 ± 0.72,93.9 ± 10,191 ± 9.4
O=C1OC(C(O)CO)C([O-])=C1O.[Na+] (centres undefined) [Sodium ascorbate],94.7 ± 14,87,90.3 ± 1.3,87,52 ± 6.5,92.3,77.3 ± 8.9,115 ± 31,120 ± 3
CCCN(CCC)CCc1cccc2c1CC(=O)N2.Cl [Ropinirole HCl],61.7 ± 39,93.8,87.9 ± 2.6,86.3,95.9 ± 8.2,102,78.9 ± 7.1,91.6 ± 38,126 ± 12
CC(C)(Sc1cc(C(C)(C)C)c(O)c(C(C)(C)C)c1)Sc1cc(C(C)(C)C)c(O)c(C(C)(C)C)c1 [Probucol],83.1 ± 22,129,116 ± 8.1,89.7,94.85 ± 0.74,103,93.68 ± 0.28,90.5 ± 23,113 ± 1.5
CCc1cc(C(C)=NOCc2ccc(C3CCCCC3)c(C(F)(F)F)c2)ccc1CN1CC(C(=O)O)C1 [BAF312 (Siponimod)],97.4 ± 10,124,44.2 ± 29,72.2,75.64 ± 0.57,115,93.7 ± 1.5,93.7 ± 17,111 ± 9.5
Clc1ccccc1C(c1ccccc1)(c1ccccc1)n1ccnc1 [Clotrimazole],82.5 ± 21,70.8,55.1 ± 39,95.1,85.5 ± 21,79.8,79.6 ± 8.2,73.7 ± 16,125 ± 1
O=CC(O)C(O)C(O)CO (centres undefined) [Xylose],70.5 ± 35,96.1,91.8 ± 13,90.9,104 ± 18,108,83 ± 1.1,94.5 ± 4.8,129 ± 0.16
Oc1ccc(C2CNCCc3c2cc(O)c(O)c3Cl)cc1 (centres undefined) [Fenoldopam],125 ± 16,101,107 ± 8.1,101,90.4 ± 2.4,124,110.5 ± 0.48,96.8 ± 13,126 ± 9.5
CN1CC(=O)N2[C@H](c3ccc4c(c3)OCO4)c3[nH]c4ccccc4c3C[C@@H]2C1=O [Tadalafil],108 ± 1.5,150,90 ± 22,141,95.7 ± 3.2,88.4,96.7 ± 12,112 ± 3,105 ± 16

SMILES,cell viability (HCI01),cell viability (HCI03),cell viability (HCI09),cell viability (HCI11),cell viability (HCI13),cell viability (HCI16),cell viability (UCD52),cell viability (WHIM2),cell viability (WHIM30)
CCN(CCO)CCCOc1ccc2c(Nc3cc(CC(=O)Nc4cccc(F)c4)[nH]n3)ncnc2c1 [Barasertib (AZD1152-HQPA)],136 ± 22,118,79.2 ± 6.8,91.5,97.3 ± 5.7,143,107 ± 20,89.4 ± 4,131 ± 0.53
FC(F)(F)c1ccc(C=Cc2nc(COc3ccc(CCCCn4ccnn4)cc3)co2)cc1 [Mubritinib (TAK 165)],111 ± 4,89.9,26.1 ± 3.1,62.2,65.54 ± 0.49,124,56.43 ± 0.074,120 ± 31,63.1 ± 6.1
Cc1cc(C=CC#N)cc(C)c1Nc1ccnc(Nc2ccc(C#N)cc2)n1 [Rilpivirine],122 ± 9.4,111,96.5 ± 4.4,96.3,122 ± 0.84,83.9,85.5 ± 8.7,93.7 ± 11,110 ± 28
CC(C)(C)NCC(O)c1ccc(O)c(CO)c1.O=S(=O)(O)O (centres undefined) [Salbutamol Sulfate],103 ± 5.9,104,97.4 ± 19,90.5,106 ± 21,104,85.4 ± 4.9,92.9 ± 19,114 ± 6.2
CCCCC1=NC2(CCCC2)C(=O)N1Cc1ccc(-c2ccccc2-c2nn[nH]n2)cc1 [Irbesartan],86.3 ± 2,105,94.6 ± 3.9,91.8,114 ± 2.4,107,103 ± 5.5,105 ± 4.9,82.7 ± 24
CNC(=O)c1ccc(N2C(=S)N(c3ccc(C#N)c(C(F)(F)F)c3)C(=O)C2(C)C)cc1F [MDV3100 (Enzalutamide)],115 ± 11,138,104.5 ± 0.14,96.1,94.3 ± 22,107,117 ± 6,97.9 ± 3.6,157 ± 1.9
CNC(=C[N+](=O)[O-])NCCSCc1ccc(CN(C)C)o1.Cl [Ranitidine],110 ± 5,125,112 ± 1.9,103,122 ± 6.4,122,89.9 ± 9.7,85.6 ± 2.9,113 ± 11
COc1ccc2cc([C@H](C)C(=O)[O-])ccc2c1.[Na+] [Naproxen Sodium],83.6 ± 6.4,111,85.8 ± 14,106,124 ± 29,100,99.9 ± 3.1,102 ± 12,121 ± 22
CCN(CC)CCOC(=O)C1(C2CCCCC2)CCCCC1.Cl [Dicyclomine HCl],126 ± 7.2,123,102 ± 11,99.7,90.1 ± 10,141,68.6 ± 1.9,104 ± 1.9,117 ± 2.5
COC(=O)C1C2CC3c4[nH]c5cc(OC)ccc5c4CCN3CC2CC(OC(=O)c2cc(OC)c(OC)c(OC)c2)C1OC.Cl (centres undefined) [Reserpine hydrochloride],109 ± 8.9,114,66.7 ± 3.4,97.6,124 ± 17,87.9,79.9 ± 1.5,92.6 ± 19,78.4 ± 6.3
COc1cc(C(=O)NC2CCCNC2)cc(OC)c1OC (centres undefined) [Troxipide],98.8 ± 1,110,107 ± 28,96.3,57.8 ± 3.5,106,96.8 ± 7.8,103 ± 15,137 ± 11
O=C(O)c1cc(=O)[nH]c(=O)[nH]1 [Orotic acid],90.2 ± 12,100,88.5 ± 22,93.2,85.7 ± 3.8,120,93.6 ± 9.7,102.1 ± 0.24,76.6 ± 5.3
COC1=CC=C(/C(C2=CC=C(OC)C=C2)=C(Cl)/C3=CC=C(OC)C=C3)C=C1 [Chlorotrianisene],85.2 ± 4.9,125,86.2 ± 23,101,76.3 ± 15,95.5,89.8 ± 13,95 ± 1.6,96.58 ± 0.32
Cc1noc(NS(=O)(=O)c2ccc(N)cc2)c1C [Sulfisoxazole],89.3 ± 28,121,94.4 ± 8.1,86.9,107 ± 2.8,112,99.8 ± 3.5,84.1 ± 8.8,117 ± 1.3
CC12CCC(O)CC1=CCC1C2CCC2(C)C(n3cnc4ccccc43)=CCC12 (centres undefined),119 ± 15,58.2,54.3 ± 41,76.2,103 ± 7.5,96.3,83.2 ± 4.1,118 ± 18,93.6 ± 13
COc1cc(C)c(C=CC(C)=CC=CC(C)=CC(=O)O)c(C)c1C [Acitretin],113 ± 9.7,72.4,90.9 ± 14,86.5,83 ± 13,76.7,130 ± 8.7,90.5 ± 16,145 ± 42
CNS(=O)(=O)CCc1ccc2[nH]cc(C3CCN(C)CC3)c2c1.Cl [Naratriptan],102 ± 13,127,96.7 ± 4.1,72.5,86.22 ± 0.42,105,103 ± 1.1,91.5 ± 8,109 ± 7.3
COC(=O)C1=COC(O)C2C(CO)=CCC12 (centres undefined) [Genipin],168 ± 20,138,95.3 ± 6,98.6,119 ± 2.7,198,110 ± 5.3,124 ± 11,155 ± 9.6
